Test results as given in PubChem BioAssay AID1159580 (chemical genetic matrix, 2015).
The whole screen tested about 5,500 compounds, of which about 2,000 (36%) were called active. Not shown: some 18% with an inconclusive outcome. No stated cut-off is given here; in the data, active means normalized growth mostly below about 0.91 (no sharp cut-off); inconclusive means no clear call, values can overlap the other calls; inactive means mostly above about 0.92. This is one part of the list.

Test: chemical genetic growth profiling, strain panel (AID 1159580);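 further: tested at 20 µM; growth read once vehicle control cultures reached saturation at 30 °C; 1 = growth at the plate median or of vehicle wells; lower values mean less growth of the strain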
Conditions: growth OD
[1] = S. cerevisiae deletion strains, locus YAL013W, strain DEP1, active compounds read low
[2] = S. cerevisiae deletion strains, locus YGR078C, strain PAC10, active compounds read low
[3] = S. cerevisiae deletion strains, locus YMR263W, strain SAP30, active compounds read low
[4] = S. cerevisiae deletion strains, locus YNL128W, strain TEP1, active compounds read low
[5] = S. cerevisiae deletion strains, locus YNL322C, strain KRE1, active compounds read low
[6] = S. cerevisiae deletion strains, locus YPL055C, strain LGE1, active compounds read low
[7] = S. cerevisiae deletion strains, locus YAL040C, strain CLN3, active compounds read low
[8] = S. cerevisiae deletion strains, locus YER002W, strain NOP16, active compounds read low
[9] = S. cerevisiae deletion strains, locus YNL175C, strain NOP13, active compounds read low
[10] = S. cerevisiae deletion strains, locus YNL197C, strain WHI3, active compounds read low
[11] = S. cerevisiae deletion strains, locus YNL224C, strain SQS1, active compounds read low
[12] = S. cerevisiae deletion strains, locus YOR083W, strain WHI5 (second series), active compounds read low

Measured: normalized growth

Cn1nccc1NS(=O)(=O)c1ccc(C(C)(C)C)cc1
inactive: [1] 0.982 | S. cerevisiae deletion strains, locus YBR229C, strain ROT2, active compounds read low 0.97 | S. cerevisiae deletion strains, locus YCL061C, strain MRC1, active compounds read low 0.982 | S. cerevisiae deletion strains, locus YDL101C, strain DUN1, active compounds read low 0.983 | S. cerevisiae deletion strains, locus YDR150W, strain NUM1, active compounds read low 0.992 | S. cerevisiae deletion strains, locus YEL061C, strain CIN8, active compounds read low 0.984 | [2] 0.985 | S. cerevisiae deletion strains, locus YGR229C, strain SMI1, active compounds read low 0.981 | S. cerevisiae deletion strains, locus YHR030C, strain SLT2, active compounds read low 0.948 | S. cerevisiae deletion strains, locus YHR087W, strain rtc3, active compounds read low 0.973 | S. cerevisiae deletion strains, locus YJR043C, strain POL32, active compounds read low 0.978 | S. cerevisiae deletion strains, locus YJR075W, strain HOC1, active compounds read low 0.987 | S. cerevisiae deletion strains, locus YKL190W, strain CNB1, active compounds read low 0.96 | S. cerevisiae deletion strains, locus YLR039C, strain RIC1, active compounds read low 0.92 | S. cerevisiae deletion strains, locus YLR058C, strain SHM2 (second series), active compounds read low 0.975 | S. cerevisiae deletion strains, locus YLR085C, strain ARP6, active compounds read low 1.08 | S. cerevisiae deletion strains, locus YLR262C, strain YPT6, active compounds read low 0.82 | S. cerevisiae deletion strains, locus YML094W, strain GIM5, active compounds read low 1.03 | S. cerevisiae deletion strains, locus YMR219W, strain ESC1, active compounds read low 0.985 | [3] 0.979 | [4] 0.968 | S. cerevisiae deletion strains, locus YNL153C, strain GIM3, active compounds read low 0.989 | S. cerevisiae deletion strains, locus YNL298W, strain CLA4 (second series), active compounds read low 0.948 | [5] 0.98 | S. cerevisiae deletion strains, locus YNR030W, strain Alg12, active compounds read low 1 | [6] 1.03 | S. cerevisiae deletion strains, locus YPL241C, strain CIN2, active compounds read low 1.01 | S. cerevisiae deletion strains, locus YPR135W, strain CTF4, active compounds read low 0.929 | S. cerevisiae strains, strain wild type, active compounds read low 0.959

CC(C)(C)c1ccc(S(=O)(=O)/C=C/C#N)cc1
inactive: [5] 1.01
active: [1] 0.234 | [7] 0.0822 | [8] 0.139 | [2] 0.0608 | [4] 0.0795 | [9] 0.227 | [10] 0.0935 | [11] 0.255 | [12] 0.0681

OC[C@H]1O[C@@H](n2cnc3c(NC4CCCCC4)ncnc32)[C@H](O)[C@@H]1O
inactive: [7] 1.04 | S. cerevisiae deletion strains, locus YCL061C, strain MRC1 (second series), active compounds read low 1.01 | S. cerevisiae deletion strains, locus YDR363W, strain ESC2, active compounds read low 0.994 | [8] 1.01 | [2] 1.05 | [3] 1.01 | S. cerevisiae deletion strains, locus YMR307W, strain GAS1, active compounds read low 1.01 | [9] 1.01 | [10] 1.01 | [11] 1 | [5] 1.02 | [12] 0.984 | [6] 0.995
